# Tb PYK inh = T. brucei pyruvate kinase inhibition; TbPYK enzyme, Kinase-Glo Plus ATP luminescence, 45 min; 410,000 tested, 0.12% active; Potency, µM (series often up to 76.8 µM), for the others: top-dose activity, negative = inhibition, usual class: inhibitors; also: nearly all actives have a fitted effect of over 50% in size
#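 Quantitative HTS: titrated library compounds versus trypanosomal pyruvate kinase in TEA buffer (pH 7.2) containing KCl, MgCl2, BSA and Tween-20. Reactions were initiated with ADP, 130 uM final. Kinase-Glo Plus luminescence was read after 45 min at RT.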
# LmPK inhibitor = blocks Leishmania mexicana pyruvate kinase activity. purified LmPK, Kinase-Glo ATP luminescence, 1 h. Potency, µM (top dose mostly 57.5 µM), for the others: at the highest dose activity change, negative = inhibition, hits mostly inhibitors. 290,000 tested, 0.37% active. AID 1721
#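 ATP generated from ADP (0.1 mM) and PEP (0.5 mM) by 0.1 nM LmPK over 1 h at room temperature (pH 7.2 imidazole buffer) was detected by coupled luciferase luminescence. Values were normalized to uninhibited and no-enzyme wells.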
# RE007 growth inh = less growth of the S. pombe RE007 Vpr strain | S. pombe RE007 Vpr strain, BacTiter-Glo ATP luminescence, 24 h | Potency, µM (titrated, usually from 92.2 µM), inactives show at the highest dose activity change, negative = less growth, usual class: inhibitors | AID 651644 | 360,000 tested, 0.21% active; active = well fitted falling curve with a large enough effect; inconclusive = small, poorly fitted or top-dose-only effect; inactive = no such curve, though single readings can be large or run the other way; also: nearly all actives have a fitted effect of over 50% in size
#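 Fission yeast RE007 carrying one integrated HIV-1 vpr copy, seeded at OD 0.01 in PMG+AL medium with 23 nL pinned compound. Grown 24 h at 30 degrees; viability read by BacTiter-Glo luminescence after 5 min.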
# AmpC no deterg = blocks E. coli AmpC beta-lactamase in detergent-free assay; P00811; AmpC nitrocefin hydrolysis, absorbance 480 nm, 0.0001% Triton; Potency, µM (highest dose often 57.1 µM), inactives show at the highest dose activity change, negative = inhibition, usual class: inhibitors; 330,000 tested, 0.52% active; AID 485341;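 also: plate controls were no compound for no effect and no enzyme for full effect; nearly all actives have a fitted effect of over 20% in size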
# Target sequence (P00811 whole entry, looked up): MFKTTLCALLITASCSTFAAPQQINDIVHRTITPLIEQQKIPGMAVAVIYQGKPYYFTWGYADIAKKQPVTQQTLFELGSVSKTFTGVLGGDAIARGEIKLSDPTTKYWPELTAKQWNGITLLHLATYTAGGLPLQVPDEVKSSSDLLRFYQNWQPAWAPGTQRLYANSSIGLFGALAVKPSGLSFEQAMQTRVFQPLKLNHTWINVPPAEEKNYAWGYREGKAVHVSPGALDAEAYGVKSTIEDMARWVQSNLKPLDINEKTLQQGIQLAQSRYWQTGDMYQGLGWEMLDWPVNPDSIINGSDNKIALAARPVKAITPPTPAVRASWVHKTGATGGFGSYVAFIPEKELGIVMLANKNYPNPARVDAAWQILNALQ
#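 AmpC (5.3 nM in the dispensed reagent) in 20 mM phosphate pH 7.0 with 0.01% (detergent screen) or 0.0001% Triton X-100 was preincubated with compounds for 15 min at room temperature. Nitrocefin was then added from an 800 uM solution, and hydrolysis was followed at 480 nm.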
# AmpC detergent = AmpC beta-lactamase inhibition with detergent present. AmpC hydrolysis of nitrocefin, absorbance 480 nm, 0.01% Triton. Potency, µM (doses to about 114 µM), inactives show at the top dose activity change, negative = inhibition, hits mostly inhibitors. 370,000 tested, 0.041% active. AID 485294;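 also: 0% = no-compound wells and -100% = no-enzyme wells; nearly all actives have a fitted effect of over 25% in size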
#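 20 mM phosphate pH 7.0 + 0.01% (detergent screen) or 0.0001% Triton X-100; 5.3 nM AmpC reagent; cpd preinc 15 min RT; nitrocefin (800 uM stock) to start; A480 q20 s × 4 min; Activity was normalised to no-enzyme and no-compound control wells.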
# FBPA Giardia inh = Giardia lamblia aldolase inhibition; A8B2U2; purified Giardia FBPA; Potency, µM (top dose mostly 59.6 µM), inactives show top-dose activity, negative = inhibition, most hits filed as inhibitors; 290,000 tested, 0.71% active; also: nearly all actives have a fitted effect of over 55% in size
# Target sequence (A8B2U2 whole entry, looked up): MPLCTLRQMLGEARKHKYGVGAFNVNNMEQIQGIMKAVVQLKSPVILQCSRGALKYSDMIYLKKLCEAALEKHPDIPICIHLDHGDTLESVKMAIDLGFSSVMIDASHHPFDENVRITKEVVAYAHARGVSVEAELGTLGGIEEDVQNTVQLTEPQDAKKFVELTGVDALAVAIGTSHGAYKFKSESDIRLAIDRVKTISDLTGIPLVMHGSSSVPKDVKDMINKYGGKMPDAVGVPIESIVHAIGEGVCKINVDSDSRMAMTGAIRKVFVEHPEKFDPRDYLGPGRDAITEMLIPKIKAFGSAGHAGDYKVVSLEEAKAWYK
#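 Giardia FBPA (40 nM reagent) was preincubated 10 min at RT with compound (up to 57.5 uM final), then substrate plus GAPDH/TPI/NAD/arsenate coupling system with diaphorase/resazurin was added; resorufin fluorescence (525/598 nm) was read after 20 min.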
# * marks the source's active call; other numbers are inactive results; u = inconclusive; x = no result given; [ ] = remark or other dose. Sampled rows, rich in hits. Any-hit rate of the full collection: about 1.4%. Unless noted, calls follow the shape of the dose curve; as a rule, active = well fitted curve in the direction sought with a large enough effect; inconclusive = small, poorly fitted or top-dose-only effect, or another doubt; inactive = no such curve, though single readings can be large; an effect the other way counts as inactive or inconclusive. Unless noted, % is scaled to controls: 0 for no effect and ±100 for the full control effect; potency is read from the fitted curve at half-maximal effect.
SMILES,Tb PYK inh,LmPK inhibitor,RE007 growth inh,AmpC no deterg,AmpC detergent,FBPA Giardia inh
CCN1CCOC(CC(=O)Nc2ccc([N+](=O)[O-])cc2)C1=O (stereo not drawn),1.0%,-2.8%,44.7µM*,-15.8%,7.6%,-1.5%
CC12CC3CC(C)(C1)CC(C(=O)NC1=NCCS1)(C3)C2,-8.1%,2.8%,5.62µM*,-2.3%,-0.4%,0.0%
O=C(/C=C/c1ccc(F)cc1)NC(=S)NNC(=O)[C@H]1C[C@@H]1c1ccccc1,-1.7%,8.4%,-4.4%,10µM*,-2.5%,21.1%
Cc1ccc(-n2c(C)n[nH]c2=S)cc1,u,-10.2%,-0.2%,-1.8%,-12.9%,u
Cc1cc(C)cc(-n2ccnc2SCC(=O)Nc2ccc3c(c2)OCO3)c1,3.9%,x,x,x,-10.1%,x
COc1cccc(N2C(=O)CC(N3CCC(c4nc5ccccc5[nH]4)CC3)C2=O)c1 (stereo not drawn),-6.4%,-3.7%,35.5µM*,11.8%,-6.9%,10.9%
[O-][n+]1cccc2cccc(O)c21,-5.9%,x,25.4%,x,x,x
CC1(C)O[C@@H]2[C@H](O1)[C@@H](COS(=O)(=O)O)O[C@H]2n1cnc2c(N)ncnc21,x,x,x,-5.7%,3.0%,x
COc1ccc(S(=O)(=O)N(C)CC(=O)Nc2c(F)cccc2F)cc1,4.6%,3.6%,3.3%,0.141µM*,-0.9%,-0.7%
O=C(NCCc1ccccc1)c1ccc2c(c1)N(Cc1ccc(Cl)cc1)C(=O)c1ccccc1S2(=O)=O,2.4%,x,x,x,4.3%,x
CC(C)(C)C(=O)NC1=NCCS1,-0.6%,-3.7%,7.2%,-8.2%,u,-2.4%
COC(=O)c1sccc1NC(=O)Nc1ccccc1F,u,14.1µM*,-22.0%,-24.7%,-0.5%,-13.9%
Cc1ccccc1/C(N)=N/OC(=O)c1ccc(F)cc1,-11.7%,15.8µM*,-9.7%,1.7%[2.29 µM],-8.9%,0.0%
COc1ccc(Cl)cc1NC(=O)CN1C(=O)CSc2ccc(S(=O)(=O)N3CCCC3)cc21,2.6%,x,x,x,4.0%,x
COc1ccc(NC(=O)CN2C(=O)COc3ccc(S(=O)(=O)N4CCCCC4)cc32)cc1Cl,-4.8%,x,x,x,13.6%,x
CC(C)(C)c1cc(-c2n[nH]c(=S)n2-c2ccc(Cl)cc2)n[nH]1,u,12.6µM*,1.9%,-40.6%,2.1%,8.1%
O=C(NC(=S)NNC(=O)[C@H]1C[C@@H]1c1ccccc1)c1ccc(F)cc1,u,-2.4%,25.2%,-37.5%,-9.4%,22.4%
COc1ccc(-c2c(C#N)c(SCC(=O)Nc3ccccc3C)nc(C)c2C(=O)Nc2ccccc2)cc1OC,4.2%,x,x,x,1.9%,x
CCN1C(=O)CC(N2CCC(c3nc4ccccc4[nH]3)CC2)C1=O (stereo not drawn),5.2%,9.3%,-2.9%,-5.7%,2.9%,-0.1%
O=C(NC1=NCCS1)C12CC3CC(C1)CC(C(=O)NC1=NCCS1)(C3)C2,-14.1%,-2.3%,-16.6%,-31.8%,-12.5%,-3.0%
C[n+]1cccc2cccc([O-])c21,-3.7%,-2.5%,4.2%,-7.3%,-6.1%,0.446µM*
COC(=O)c1sccc1NC(=O)Nc1ccc(Cl)c(Cl)c1,-3.5%,-2.4%,1.9%,0.159µM*,3.3%,0.7%
CCOc1ccc(CNC(=O)CCn2c(=O)c3cccn3c3ccc(F)cc32)cc1,-4.5%,x,x,x,21.2%,x
CC1(C)O[C@@H]2[C@H](O1)[C@@H](COS(=O)(=O)O)O[C@H]2n1c(=S)[nH]c2c(=O)[nH]c(N)nc21,35.5µM*,x,0.2%,-8.8%,-10.5%,x
Cc1cccc(N2C(=O)CC(N3CCC(c4nc5ccccc5[nH]4)CC3)C2=O)c1 (stereo not drawn),-0.3%,-9.5%,28.2µM*,12.1%,3.7%,3.2%
SMILES,Tb PYK inh,LmPK inhibitor,RE007 growth inh,AmpC no deterg,AmpC detergent,FBPA Giardia inh
O=C(Nc1nccs1)c1cc2sccc2n1Cc1ccc(F)cc1,-0.2%,4.4%,-6.4%,22.4µM*,-9.8%,-8.8%
O=C(CC1OCC2CCCN2C1=O)Nc1ccc([N+](=O)[O-])cc1 (stereo not drawn),2.8%,1.2%,u,-36.2%,-10.2%,-0.4%
COC(=O)c1sccc1NC(=O)Nc1ccccc1C,-8.2%,1.1%,-8.4%,-36.6%,3.9%,x
Cc1ccc(Cl)cc1N1CCN(C(=O)c2cccn2-c2nnc(N3CCCCC3)s2)CC1,7.4%[15.4 µM],x,x,x,-0.8%,x
COc1ccccc1Cn1c(C2CC(=O)N(c3ccccc3OC)C2)nc2ccccc21 (stereo not drawn),23.0%,x,x,x,0.5%,x
COc1cc(/C=N/Nc2nncn2N)ccc1OCc1c(C)no[n+]1[O-],2.2%,0.0%,-16.0%,17.6%,3.4%,5µM*
Cc1ccc(Cl)cc1N1CCN(C(=O)C2CCN(c3nnc(-n4cccc4)s3)CC2)CC1,-0.5%,0.5%,-3.8%,1.78µM*,u,4.8%
CC12CC3(C)CC(C)(C1)CC(C(=O)NC1=NCCS1)(C2)C3,0.7%,x,25.1µM*,x,x,x
Clc1ncccc1-c1nnn(-c2ccccc2)n1,-11.4%,15.8µM*,-22.9%,-19.6%,7.8%,4.4%
COc1ccc(N2C(=O)CC(N3CCC(n4c(=O)[nH]c5ccccc54)CC3)C2=O)cc1 (stereo not drawn),0.4%,0.3%,28.2µM*,33.0%,-3.9%,1.4%
N#Cc1c(SCC(=O)Nc2nc3ccc(Br)cc3s2)sc2c(O)cc(=O)[nH]c12,-13.4%,-2.1%,-10.1%,25.1µM*,3.5%,-6.2%
O=C1CC(N2CCC(c3nc4ccccc4o3)CC2)C(=O)N1c1cc(Cl)cc(Cl)c1 (stereo not drawn),-13.8%,17.4%,28.2µM*,119.7%,8.8%,-5.1%
Oc1[nH]c(=S)sc1C=C1N=c2ccccc2=N1,u,15.8µM*,4.1%,-34.6%,6.2%,-9.1%
COc1ccc(S(=O)(=O)N(C)CC(=O)Nc2ccc3c(c2)OCO3)cc1,8.9%,2.4%,7.2%,4.7%,-14.2%,-5.4%
CCOc1ccc2nc(N3CCCC(C(=O)NCCCN4CCOCC4)C3)sc2c1 (stereo not drawn),-4.2%,0.8%,-8.2%,3.16µM*,u,-3.1%
O=C(CSc1nc2c([nH]c3ccccc32)c(=O)n1-c1ccc(F)cc1)NCc1ccco1,-2.2%,1.7%,3.5%,22.4µM*,7.0%,6.9%
Cc1nn(C)cc1-c1n[nH]c(=S)n1-c1ccc(Cl)cc1,u,7.94µM*,11.3%,-10.8%,-4.4%,-15.7%
OC[C@H]1O[C@@H](n2cnc3c2NC=NC[C@H]3O)C[C@@H]1O,-15.8%,x,x,x,x,x

# Assay outcomes as filed in PubChem.
